ERa SRC1 pot: enhances coactivator binding to human estrogen receptor alpha | P03372 | TR-FRET ERalpha-LBD/SRC-Cy5 coactivator binding, 2 h; 100 = basal binding, no effect | coactivator binding (% of control), % at 25.6 µM | 86,000 tested, 1.3% active | AID 639; in the data active = activity above about 200%;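 note: binding measured in presence of low estradiol as agonist stimulus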
Target sequence (P03372 whole entry, looked up, the tested form may be a part): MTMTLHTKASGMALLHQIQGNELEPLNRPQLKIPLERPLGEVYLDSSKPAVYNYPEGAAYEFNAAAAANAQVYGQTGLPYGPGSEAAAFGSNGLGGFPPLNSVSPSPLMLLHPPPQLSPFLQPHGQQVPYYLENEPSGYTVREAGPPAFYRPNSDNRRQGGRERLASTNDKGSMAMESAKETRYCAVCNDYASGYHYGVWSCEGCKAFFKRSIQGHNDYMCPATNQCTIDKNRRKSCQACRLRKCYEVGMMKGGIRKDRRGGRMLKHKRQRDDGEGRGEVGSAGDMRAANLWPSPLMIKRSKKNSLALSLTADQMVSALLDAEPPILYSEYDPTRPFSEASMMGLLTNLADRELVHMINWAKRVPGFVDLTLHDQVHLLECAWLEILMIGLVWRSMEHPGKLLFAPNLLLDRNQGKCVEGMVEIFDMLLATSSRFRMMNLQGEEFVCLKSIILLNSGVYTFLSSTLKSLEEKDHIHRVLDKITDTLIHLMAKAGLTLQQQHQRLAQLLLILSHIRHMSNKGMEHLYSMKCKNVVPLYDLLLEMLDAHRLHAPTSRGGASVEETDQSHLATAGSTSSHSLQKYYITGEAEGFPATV
Smad3 inh: inhibitors of human Smad3 transcription factor binding; P84022; TR-FRET Smad3/Dy647-FoxH1 peptide binding, europium anti-His; inhibition, % at 25 µM; 88,000 tested, 0.29% active; AID 630;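 active = compounds that reduce the energy-transfer binding signal between the protein and its labelled peptide by more than half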
ERb coact inh: ER-beta (human) coactivator binding inhibition | inhibition, % at 25.6 µM | AID 633 | 86,000 tested, 1.3% active | Q92731 | TR-FRET ER-beta LBD / SRC1-Cy5 peptide binding; receptor agonist-loaded with 1 µM estradiol;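 active = compounds whose percent inhibition of the receptor-coactivator binding signal exceeds about 50% in the single-dose screen, limit read from the data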
Candida biofilm: kills Candida albicans biofilms; C. albicans biofilm + clotrimazole, Alamar Blue; inhibition, % at 6 µM; 85,000 tested, 0.14% active; AID 834;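 active = inhibition above 20%; inactive = inhibition below 20%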;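 note: preformed 24 hr biofilms exposed to compound for 48 hr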
ERa SRC1 inh: blocks coactivator binding to human estrogen receptor alpha. P03372. inhibition, % at 25.6 µM. 86,000 tested, 1.7% active. TR-FRET ER-alpha LBD / SRC-1 peptide, estradiol-bound; in the data active = inhibition above about 50%
FAK blocker: inhibitors of human focal adhesion kinase; Q05397; biochemical FAK kinase activity assay; inhibition, %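 (tested at 7 µM)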; 97,000 tested, 0.84% active; AID 727
FAK inh confirm: FAK (human) inhibition confirmed. shares compounds with FAK blocker. inhibition, % at 7 µM. FAK kinase biochemical inhibition assay. AID 794. 750 tested, 28% active
Numbers stand for hits; i = inactive; nt = no result given; [ ] = remark or other dose. Sampled rows, rich in hits. Any-hit rate of the full collection: about 3.3%. Cut-off read from the data, not from the text of the source, unless noted: active = inhibition above about 19%; inactive = the rest.

SMILES	ERa SRC1 pot	Smad3 inh	ERb coact inh	Candida biofilm	ERa SRC1 inh	FAK blocker	FAK inh confirm
CC(C)CCC1CC(CSC(=N)N)OC1=O (centres undefined)	i	i	i	i	i	i	nt
O=C(c1coc2ccccc2c1=O)N1CCN(c2cccc(C(F)(F)F)c2)CC1	i	i	i	i	i	i	nt
Cc1nc(N)nc2ccccc12	nt	i	nt	nt	nt	nt	nt
Cc1c(-c2ccc(Cl)cc2)oc(=O)c2c(N)n(-c3ccccc3)nc12	nt	nt	nt	nt	nt	24	i
CCCOc1ccc(/C=N/NC(=O)c2ccc(Cn3cc([N+](=O)[O-])cn3)o2)cc1	nt	nt	nt	nt	nt	24	i
CCOc1ccc(OCC)c(NC(=O)C2CCCN(S(=O)(=O)c3cnc[nH]3)C2)c1 (centres undefined)	i	i	i	i	i	i	nt
Nc1c(N2CCCC2)cc(Cl)c2nonc12	i	58	i	i	i	40	i
O=C(OCn1ncc(Cl)c(Cl)c1=O)c1cccc(C(F)(F)F)c1	nt	nt	nt	nt	nt	i	nt
Cc1nc2ccccc2n1C1CC(=O)N(Cc2ccccc2)C1=O (centres undefined)	i	i	i	i	i	i	nt
Cc1ccc2c(c1)cc1c(=O)[nH]ncn12	nt	nt	nt	nt	nt	37	i
O=C(CC1Sc2ccccc2NC1=O)OC(C(=O)NCCc1ccccc1)c1cccnc1 (centres undefined)	i	i	i	i	i	33	i
c1ccc2c(CSCc3cccc4ccccc34)cccc2c1	nt	i	nt	nt	nt	nt	nt
CC(C)(C)n1nc(-c2ccc(F)cc2)c2c(N)ncnc21	nt	nt	nt	nt	nt	32	i
Cn1c(=O)c2c(nc(SCC(=O)NC3CCCCC3)n2C)n(C)c1=O	i	i	i	i	i	nt	nt
O=c1[nH]ncc2c3ccccc3n(Cc3ccccc3)c12	nt	nt	nt	nt	nt	20	i
CCCCCCCC(=O)Nc1ccc(C(=O)N/N=C/c2cccc([N+](=O)[O-])c2)cc1	nt	nt	nt	nt	nt	34	i
Cc1ccc(N(CC(=O)Nc2ccc3c(c2)OCCO3)S(=O)(=O)c2c(C)noc2C)cc1	i	i	i	i	i	i	nt
COc1ccc(Cl)cc1-n1c(=S)sc2c(=O)[nH]c(SCC(=O)NCC3CCCO3)nc21 (centres undefined)	i	i	i	i	i	i	nt
CCN(CCCNS(=O)(=O)c1ccc2c(c1)CCN2C(C)=O)c1cccc(C)c1	i	i	i	i	i	i	nt
CN(C)S(=O)(=O)c1ccc2c(c1)C(CC(=O)O)NC2=O (centres undefined)	i	i	i	i	i	i	nt
CCc1ccc2nc(SCC(=O)N(CC)CC)c(C#N)cc2c1	i	i	i	i	i	41	27
CN(C)CCOc1nc(-c2ccccc2)nc2c1oc1ccccc12	i	i	i	i	i	i	nt
COc1ccc(N2Cc3cccc(C(=O)N4CCOCC4)c3C2=O)cc1	i	i	i	i	i	i	nt
CSc1ncnc2c1ncn2CC(=O)[C@@H]1CC[C@@H]2[C@H]3CCC4=CC(=O)CC[C@@]4(C)[C@@H]3CC[C@]21C	nt	i	nt	nt	nt	nt	nt
C=CCNC(=O)c1ccc(Cn2c(=S)[nH]c3cc4c(cc3c2=O)OCO4)cc1	i	i	i	i	i	i	nt
SMILES	ERa SRC1 pot	Smad3 inh	ERb coact inh	Candida biofilm	ERa SRC1 inh	FAK blocker	FAK inh confirm
Cc1cc2n(c1)CCn1c(C)ccc1-2	i	i	52	i	91[fluorescence artefact?]	23	i
O=C(NNc1ccccc1[N+](=O)[O-])Nc1ccccc1	nt	nt	nt	nt	nt	21	i
Cc1ccc2c(n1)sc1c(-c3ccc(Br)cc3)c(C#N)c(N)nc12	nt	nt	nt	nt	nt	29	i
COc1ccc(/C=N/NC(=O)c2ccn[nH]2)cc1COc1ccc(Cl)cc1Cl	nt	nt	nt	nt	nt	21	i
CCc1nc(SCC(=O)NNC(=O)C2CCCCC2)c2ccccc2n1	nt	nt	nt	nt	nt	36	20
S=C(S)NCCN1CCNCC1	nt	i	nt	nt	nt	nt	nt
N#Cc1nc(-c2ccccc2)oc1NCc1ccco1	i	i	i	i	i	21	i
Cc1cc(C)n2c(SC/C(O)=C(\C#N)c3nc4ccccc4[nH]3)nnc2n1	i	i	69[fluorescence artefact?]	i	97[fluorescence artefact?]	22	i
Cc1cc(C)c(C#N)c(Sc2nnnn2-c2ccccc2)n1	i	i	i	i	i	i	nt
Cn1cnnc1SCC(=O)Nc1sc2c(c1C(N)=O)CCC2	i	i	93[fluorescence artefact?]	i	94[fluorescence artefact?]	23	i
O=c1c(Cl)nc2cc(Cl)ccc2n1CCNc1ncc(C(F)(F)F)cc1Cl	nt	nt	nt	nt	nt	i	nt
CCOCCOC(=O)C1=C(C)NC2=C(C(=O)CC(c3cccs3)C2)C1c1ccsc1 (centres undefined)	i	i	i	i	i	22	21
CCn1c(COc2ccc(C)cc2)nnc1SCC(=O)C(C)(C)C	i	i	i	i	i	i	nt
CCOc1ccc(N2C(=O)c3cccnc3C2Nc2ccc(C)cc2)cc1 (centres undefined)	i	i	i	i	i	i	nt
CN1CCN(C(=O)c2ccc3c(c2)OCCO3)CC1	i	i	i	i	i	i	nt
COc1nc(C)ccc1-c1noc(-c2ccco2)n1	i	i	i	i	i	i	nt
CC(=O)c1sc2nc(C)cc(C)c2c1N	nt	nt	nt	nt	nt	20	i
Cc1ccccc1-c1ccc(Nc2ccc(N3CCOCC3)cc2)nn1	i	i	80[fluorescence artefact?]	i	99[fluorescence artefact?]	31	33
CCOc1ccc2[nH]c(=O)c(CN(Cc3nnnn3Cc3ccco3)C3CCCCC3)cc2c1	i	i	i	i	i	39	i
O=C(CNC(=O)c1ccco1)OCC(=O)c1ccc2c(c1)CCCC2	nt	nt	nt	nt	nt	27	i
CCOC(=O)C1=C(c2ccccc2)OC(N)=C(C#N)C1c1cccs1 (centres undefined)	nt	nt	nt	nt	nt	26	20
O=C(ONc1ccc(N=NC(=O)c2ccccc2O)cc1)c1ccccc1	i	i	i	i	i	80	22
COc1cccc(CSCC(=O)O)c1	nt	i	nt	nt	nt	nt	nt
N#Cc1c(NC(=O)CSc2ncnc3sccc23)oc(-c2ccco2)c1-c1ccco1	i	i	73[fluorescence artefact?]	i	90[fluorescence artefact?]	22	i
Cc1ccc(OCC(=O)OCC(=O)c2c(N)n(C)c(=O)n(C)c2=O)cc1C	i	i	i	i	i	i	nt
SMILES	ERa SRC1 pot	Smad3 inh	ERb coact inh	Candida biofilm	ERa SRC1 inh	FAK blocker	FAK inh confirm
Cc1nccc(-c2ccc(-n3cnc4ccccc43)cc2)n1	i	i	i	i	i	i	nt
COc1cccc(-n2nnnc2SCC(=O)Nc2ccc3c(c2)OCCO3)c1	nt	nt	nt	nt	nt	i	nt
CCCc1[nH]nc2c1C(c1ccc(O)c(OC)c1)C(C#N)=C(N)O2 (centres undefined)	i	i	i	i	i	20	i
CCc1nc(SCC(=O)NNC(=O)C(C)C)c2ccccc2n1	nt	nt	nt	nt	nt	42	i
COc1cccc(C(=O)NC2CC3CCCC(C2)N3CC(=O)Nc2ccccc2)c1 (centres undefined)	i	81	99[fluorescence artefact?]	i	97[fluorescence artefact?]	22	i
COc1ccc(N(Cc2ccccc2)C(=O)c2ccccc2[N+](=O)[O-])cc1	nt	nt	nt	nt	nt	i	nt
Cc1n[nH]c(C)c1-c1nc2ccccc2[nH]1	i	i	i	i	i	24	i
C/C(=N\NS(=O)(=O)c1ccc(C)cc1)P(=O)(O)O	nt	i	nt	nt	nt	nt	nt
O=C(CSc1nnc(COc2ccccc2Cl)o1)NC(=O)NC1CCCC1	i	i	i	i	i	23	i

High-throughput results from PubChem BioAssay.
